Results on 16 molecules are retold here after PubChem BioAssay.

Values without a mark were called inactive. How the calls were made is not given here.

In this test the target is Pantothenate synthetase (Mycobacterium tuberculosis (strain ATCC 25618 / H37Rv)) (UniProt P9WIL5). The experiment in a line: Recombinant Mtb pantothenate synthetase (PanC) inhibitors, coupled enzyme, confirmatory (AID 375).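 Further: 0% = full reaction with vehicle and 100% = no enzyme background.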 Particulars: coupled enzyme assay; at 10 µM, hits give high values.
Chain of Pantothenate synthetase (Mycobacterium tuberculosis (strain ATCC 25618 / H37Rv)) (P9WIL5 whole entry, looked up): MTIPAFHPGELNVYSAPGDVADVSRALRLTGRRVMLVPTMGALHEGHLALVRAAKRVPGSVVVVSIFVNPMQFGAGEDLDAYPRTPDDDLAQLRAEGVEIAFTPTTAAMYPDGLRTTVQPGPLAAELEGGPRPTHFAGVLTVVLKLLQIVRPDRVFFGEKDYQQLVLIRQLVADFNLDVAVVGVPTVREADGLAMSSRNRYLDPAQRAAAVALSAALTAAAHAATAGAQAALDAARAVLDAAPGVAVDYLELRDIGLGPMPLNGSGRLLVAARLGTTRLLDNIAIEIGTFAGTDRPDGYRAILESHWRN

What is called inhibition is the percentage by which the read-out fell short of the control. Regarding `CCOC(=O)c1[nH]c(C)c(C(=O)Nc2ccccc2C)c1C`, the inhibition was 0%.
With `Fc1ccc(Cn2nnc(-c3ccc(CN4CCOCC4)cc3)n2)cc1` the figure was 0%.
Turning to `CC(=O)c1coc2ccc(OCC(=O)O)cc12`, the inhibition is 0%.
With `CCC(=O)N1CCN=C1SCc1ccc(Cl)cc1` the figure was 0%.
In the case of `CCOC(=O)c1ccc(Oc2cc(C)nc(SC)n2)cc1`, the inhibition was 0%.
With `CC(C)(C)C(=O)N=C1SC2CS(=O)(=O)CC2N1c1ccc2c(c1)OCO2` (stereo unspecified), the inhibition was 0%.
Consider `Cc1ccc(CS(=O)(=O)Cc2ccc(C(=O)NCc3ccccn3)o2)cc1`, for which the inhibition was 0%.
To `Cc1cc(NC(=O)c2cnn3cccnc23)no1` belongs 3%.
For `COc1ccccc1NS(=O)(=O)c1ccc(NC(=O)c2nc3ncccn3n2)cc1`, the inhibition is 0%.
Regarding `CCC(=O)N1CCN(c2nc(-c3ccccc3)c3c(c2C#N)CCCC3)CC1`, the inhibition was 4%.
As for `COc1ccc2c(c1)C(=O)N(c1ccccc1OC)C(=O)C2`, the inhibition is 0%.
Regarding `N#Cc1c(N)oc(-c2cccs2)c1-c1cccs1`, the inhibition was 1%.
With `CCOC(=O)C1CCCN(c2c(Nc3ccc(C)c(C)c3)c(=O)c2=O)C1` (stereo unspecified) the figure was 2%.
Consider `CCOC(=O)c1cc(-c2ccc(N)cc2)sc1N`, for which the inhibition is 0%.
As for `CC(C)c1nnc(NC(=O)C2CCCCC2)s1`, the inhibition was 1%.
For the molecule `CSCCC(NC(=O)CCN1C(=O)c2ccccc2C1=O)C(=O)O` (stereo unspecified), the inhibition was 0%.
